Several values for one entry are separate records, joined by “and”; a condition that tells them apart may be missing. Equal entries are not always repeated. Out of some 5,500 compounds screened, about 2,000 (36%) were called active. Inconclusive results (about 18%) are left out. No stated cut-off is given here; in the data, active means normalized growth mostly below about 0.91 (no sharp cut-off); inconclusive means no clear call, values can overlap the other calls; inactive means mostly above about 0.92. The list shows a part of the results.
Experiment: chemical genetic growth profiling, strain panel (AID 1159580);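 further: tested at 20 µM; growth read once vehicle control cultures reached saturation at 30 °C; 1 = growth at the plate median or of vehicle wells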
Conditions: S. cerevisiae deletion strains, growth OD

Measured: normalized growth

CC1(C)[C@@H]2CC[C@@]1(C)C(=O)C2
inactive: locus YAL013W, strain DEP1, stronger effect = lower value 0.962 | locus YAL021C, strain ccr4, stronger effect = lower value 0.97 | locus YAL026C, strain drs2, stronger effect = lower value 1.03 | locus YAL030W, strain snc1, stronger effect = lower value 1.02 | locus YBL061C, strain skt5, stronger effect = lower value 1.02 | locus YBR009C, strain hhf1, stronger effect = lower value 1.01 | locus YBR021W, strain FUR4, stronger effect = lower value 1 | locus YBR023C, strain chs3, stronger effect = lower value 1.01 | locus YBR171W, strain sec66, stronger effect = lower value 1.02 | locus YBR229C, strain ROT2, stronger effect = lower value 0.99 | locus YBR231C, strain swc5, stronger effect = lower value 1.01 | locus YBR279W, strain paf1, stronger effect = lower value 0.993 | locus YCL011C, strain gbp2, stronger effect = lower value 1 | locus YCL016C, strain dcc1, stronger effect = lower value 0.987 | locus YCL029C, strain bik1, stronger effect = lower value 1 | locus YCL061C, strain MRC1, stronger effect = lower value 1.02 | locus YCL069W, strain vba3, stronger effect = lower value 1.02 | locus YCR088W, strain abp1, stronger effect = lower value 1.01 | locus YDL005C, strain med2, stronger effect = lower value 1.01 | locus YDL035C, strain GPR1, stronger effect = lower value 1.01 | locus YDL040C, strain nat1, stronger effect = lower value 1 | locus YDL074C, strain BRE1, stronger effect = lower value 1.02 | locus YDL101C, strain DUN1, stronger effect = lower value 1 | locus YDL134C, strain PPH21, stronger effect = lower value 0.994 | locus YDL185W, strain tfp1, stronger effect = lower value 1 | locus YDL192W, strain arf1, stronger effect = lower value 1 | locus YDR001C, strain nth1, stronger effect = lower value 1.01 | locus YDR069C, strain doa4, stronger effect = lower value 1.02 | locus YDR101C, strain arx1, stronger effect = lower value 0.995 | locus YDR137W, strain rgp1, stronger effect = lower value 1.02 | locus YDR159W, strain sac3, stronger effect = lower value 1.06 | locus YDR162C, strain NBP2, stronger effect = lower value 1.01 | locus YDR195W, strain ref2 0.972 | locus YDR297W, strain sur2, stronger effect = lower value 1.02 | locus YDR318W, strain mcm21, stronger effect = lower value 0.996 | locus YDR334W, strain swr1, stronger effect = lower value 1.01 | locus YDR335W, strain msn5, stronger effect = lower value 0.993 | locus YDR388W, stronger effect = lower value 1.01 | locus YDR392W, strain spt3, stronger effect = lower value 0.902 | locus YDR502C, strain sam2, stronger effect = lower value 0.995 | locus YEL003W, strain gim4, stronger effect = lower value 1.01 | locus YEL037C, strain rad23, stronger effect = lower value 1 | locus YEL061C, strain CIN8 (second series), stronger effect = lower value 1 | locus YEL061C, strain CIN8, stronger effect = lower value 1 | locus YER015W, strain faa2, stronger effect = lower value 1.01 | locus YER016W, strain bim1, stronger effect = lower value 1.01 | locus YER110C, stronger effect = lower value 1.01 | locus YER111C, strain swi4, stronger effect = lower value 1.01 | locus YER155C, strain BEM2 (second series), stronger effect = lower value 1.02 | locus YER155C, strain BEM2, stronger effect = lower value 0.982 | locus YER167W, strain BCK2, stronger effect = lower value 0.992 | locus YFR010W, strain ubp6, stronger effect = lower value 1.02 | locus YGL078C, strain dbp3, stronger effect = lower value 0.996 | locus YGL086W, strain mad1, stronger effect = lower value 0.995 | locus YGL167C, strain pmr1, stronger effect = lower value 1.01 | locus YGL173C, strain kem1, stronger effect = lower value 1.03 | locus YGL227W, strain vid30, stronger effect = lower value 1.01 | locus YGL240W, strain doc1, stronger effect = lower value 1.01 | locus YGL248W, strain PDE1, stronger effect = lower value 0.99 | locus YGL253W, strain hxk2, stronger effect = lower value 1.02 | locus YGR078C, strain PAC10, stronger effect = lower value 1.01 | locus YGR135W, strain pre9, stronger effect = lower value 0.996 | locus YGR252W, strain gcn5, stronger effect = lower value 0.937 | locus YHR013C, strain ard1, stronger effect = lower value 0.991 | locus YHR027C, strain rpn1, stronger effect = lower value 1.02 | locus YHR030C, strain SLT2, stronger effect = lower value 1 and 1.03 | locus YHR079C, strain IRE1 (second series), stronger effect = lower value 0.997 | locus YHR079C, strain IRE1, stronger effect = lower value 1.05 | locus YHR094C, strain hxt1, stronger effect = lower value 1 | locus YHR129C, strain ARP1, stronger effect = lower value 1 | locus YHR142W, strain chs7, stronger effect = lower value 0.989 | locus YHR200W, strain rpn10, stronger effect = lower value 1 | locus YIL066C, strain RNR3, stronger effect = lower value 1.03 | locus YIL073C, strain SPO22, stronger effect = lower value 1.02 | locus YIL125W, strain kgd1, stronger effect = lower value 1 | locus YIR030C, strain dcg1, stronger effect = lower value 0.996 | locus YJL092W, strain hpr5, stronger effect = lower value 1.01 | locus YJL095W, strain BCK1 (second series), stronger effect = lower value 1.01 | locus YJL095W, strain BCK1, stronger effect = lower value 1.02 and 1.05 | locus YJL115W, strain asf1, stronger effect = lower value 1.01 | locus YJL129C, strain trk1, stronger effect = lower value 1.03 | locus YJL134W, strain LCB3, stronger effect = lower value 0.995 | locus YJL154C, strain vps35, stronger effect = lower value 1.01 | locus YJL164C, strain tpk1, stronger effect = lower value 0.98 | locus YJL166W, strain qcr8, stronger effect = lower value 1.03 | locus YJL168C, strain set2, stronger effect = lower value 1.01 | locus YJL187C, strain SWE1 (second series), stronger effect = lower value 1.01 | locus YJL187C, strain SWE1, stronger effect = lower value 1 | locus YJR043C, strain POL32, stronger effect = lower value 1.01 | locus YJR066W, strain TOR1, stronger effect = lower value 0.973 | locus YKL009W, strain mrt4, stronger effect = lower value 0.987 | locus YKL068W, stronger effect = lower value 0.992 | locus YKL085W, strain MDH1 (second series), stronger effect = lower value 1.01 | locus YKL085W, strain MDH1, stronger effect = lower value 1.01 | locus YKL160W, strain elf1, stronger effect = lower value 0.976 | locus YKR001C, strain vps1, stronger effect = lower value 0.992 | locus YKR026C, strain gcn3, stronger effect = lower value 1.01 | locus YKR091W, strain srl3, stronger effect = lower value 0.996 | locus YLL001W, strain dnm1, stronger effect = lower value 0.962 | locus YLL026W, stronger effect = lower value 1.01 | locus YLL041C, strain sdh2, stronger effect = lower value 1.01 | locus YLR027C, strain aat2, stronger effect = lower value 1.01 | locus YLR039C, strain RIC1, stronger effect = lower value 1.03 | locus YLR058C, strain SHM2, stronger effect = lower value 1 | locus YLR102C, strain apc9, stronger effect = lower value 0.992 | locus YLR113W, strain HOG1, stronger effect = lower value 1.05 | locus YLR221C, strain rsa3, stronger effect = lower value 1.05 | locus YLR258W, strain gsy2, stronger effect = lower value 0.986 | locus YLR262C, strain YPT6 (second series), stronger effect = lower value 1.01 | locus YLR262C, strain YPT6, stronger effect = lower value 1.05 | locus YLR268W, strain sec22, stronger effect = lower value 0.987 | locus YLR320W, strain mms22, stronger effect = lower value 1.04 | locus YLR330W, strain CHS5, stronger effect = lower value 0.996 | locus YLR342W, strain FKS1 (second series), stronger effect = lower value 1.02 | locus YLR342W, strain FKS1, stronger effect = lower value 1.01 | locus YLR357W, strain rsc2, stronger effect = lower value 0.993 | locus YLR370C, strain arc18, stronger effect = lower value 1.01 | locus YLR371W, strain rom2, stronger effect = lower value 1 | locus YLR384C, strain iki3, stronger effect = lower value 1.02 | locus YLR418C, strain cdc73, stronger effect = lower value 0.994 | locus YML016C, strain PPZ1, stronger effect = lower value 0.997 | locus YML032C, strain rad52, stronger effect = lower value 1 | locus YML120C, strain ndi1, stronger effect = lower value 0.981 | locus YML124C, strain tub3, stronger effect = lower value 1.01 | locus YMR058W, strain fet3, stronger effect = lower value 1.03 | locus YMR078C, strain ctf18, stronger effect = lower value 1.01 | locus YMR125W, strain sto1, stronger effect = lower value 0.987 | locus YMR129W, stronger effect = lower value 1 | locus YMR205C, strain PFK2, stronger effect = lower value 1 | locus YMR223W, strain ubp8, stronger effect = lower value 1 | locus YMR231W, strain pep5, stronger effect = lower value 1.01 | locus YMR307W, strain GAS1, stronger effect = lower value 0.98 | locus YNL067W, strain RPL9B, stronger effect = lower value 1 | locus YNL071W, strain lat1, stronger effect = lower value 1.01 | locus YNL183C, strain NPR1, stronger effect = lower value 0.985 | locus YNL209W, strain ssb2, stronger effect = lower value 0.991 | locus YNL233W, strain BNI4, stronger effect = lower value 1.01 | locus YNL248C, strain rpa49, stronger effect = lower value 1.04 | locus YNL250W, strain rad50, stronger effect = lower value 1.03 | locus YNL271C, strain bni1, stronger effect = lower value 1 | locus YNL298W, strain CLA4, stronger effect = lower value 0.99 | locus YNL307C, strain MCK1, stronger effect = lower value 0.997 | locus YNL322C, strain KRE1 (second series), stronger effect = lower value 1.01 | locus YNL322C, strain KRE1, stronger effect = lower value 0.985 | locus YNR049C, strain mso1, stronger effect = lower value 1.01 | locus YNR052C, strain pop2, stronger effect = lower value 0.999 | locus YOL012C, strain htz1 1.32 | locus YOL147C, strain pex11, stronger effect = lower value 1 | locus YOR001W, strain rrp6, stronger effect = lower value 1.07 | locus YOR061W, strain CKA2, stronger effect = lower value 1.01 | locus YOR069W, strain VPS5, stronger effect = lower value 1 | locus YOR070C, strain gyp1, stronger effect = lower value 1.03 | locus YOR080W, strain dia2, stronger effect = lower value 1.01 | locus YOR083W, strain WHI5, stronger effect = lower value 0.973 | locus YOR106W, strain vam3, stronger effect = lower value 0.991 | locus YOR136W, strain idh2, stronger effect = lower value 0.991 | locus YOR144C, strain elg1, stronger effect = lower value 0.996 | locus YOR184W, strain ser1, stronger effect = lower value 0.992 | locus YOR231W, strain MKK1, stronger effect = lower value 1.05 | locus YOR265W, strain rbl2, stronger effect = lower value 1 | locus YOR270C, strain vph1, stronger effect = lower value 1.06 | locus YOR290C, strain snf2, stronger effect = lower value 0.969 | locus YOR316C, strain cot1, stronger effect = lower value 0.999 | locus YPL051W, strain arl3, stronger effect = lower value 0.997 | locus YPL055C, strain LGE1, stronger effect = lower value 1 | locus YPL078C, strain atp4, stronger effect = lower value 0.966 | locus YPL106C, strain sse1, stronger effect = lower value 1.01 | locus YPL240C, strain hsp82, stronger effect = lower value 1.01 | locus YPL241C, strain CIN2, stronger effect = lower value 1 | locus YPL256C, strain CLN2, stronger effect = lower value 1.01 | locus YPR119W, strain clb2, stronger effect = lower value 0.998 | locus YPR141C, strain kar3, stronger effect = lower value 0.986 | locus YPR163C, strain tif3, stronger effect = lower value 0.999 | locus YPR167C, strain met16, stronger effect = lower value 1 | strain wtn01, stronger effect = lower value 0.987

Source: PubChem BioAssay AID1159580 (chemical genetic matrix, 2015)
